From PubChem BioAssay AID651699 (Sanford-Burnham Center for Chemical Genomics, 2012)
About 2,100 (0.58%) of roughly 360,000 compounds were called active. The list comes from a sample in which actives are over-represented; it also holds similar structures and randomly drawn compounds. Unmarked numbers belong to inactive results. Rule as the data show it: active = inhibition above about 36%; inactive = the rest.

Molecular target: NEDD8-conjugating enzyme Ubc12 (Homo sapiens) + NEDD8-activating enzyme E1 regulatory subunit (Homo sapiens) (UniProt P61081+Q13564)
Experiment: NEDD8 transfer onto cullin, blockade – biochemical, TR-FRET, uHTS, NAE and Ubc12, primary screen (AID 651699)
Details: TR-FRET cullin neddylation, at 25 µM, active compounds read high

Sequence of NEDD8-conjugating enzyme Ubc12 (Homo sapiens) + NEDD8-activating enzyme E1 regulatory subunit (Homo sapiens) (P61081 whole entry, looked up): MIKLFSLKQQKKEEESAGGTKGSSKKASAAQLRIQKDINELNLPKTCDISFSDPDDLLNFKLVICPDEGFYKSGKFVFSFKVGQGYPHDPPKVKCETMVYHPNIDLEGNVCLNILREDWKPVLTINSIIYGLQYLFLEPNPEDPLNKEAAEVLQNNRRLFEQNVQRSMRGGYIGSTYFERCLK
Sequence of NEDD8-conjugating enzyme Ubc12 (Homo sapiens) + NEDD8-activating enzyme E1 regulatory subunit (Homo sapiens) (Q13564 whole entry, looked up): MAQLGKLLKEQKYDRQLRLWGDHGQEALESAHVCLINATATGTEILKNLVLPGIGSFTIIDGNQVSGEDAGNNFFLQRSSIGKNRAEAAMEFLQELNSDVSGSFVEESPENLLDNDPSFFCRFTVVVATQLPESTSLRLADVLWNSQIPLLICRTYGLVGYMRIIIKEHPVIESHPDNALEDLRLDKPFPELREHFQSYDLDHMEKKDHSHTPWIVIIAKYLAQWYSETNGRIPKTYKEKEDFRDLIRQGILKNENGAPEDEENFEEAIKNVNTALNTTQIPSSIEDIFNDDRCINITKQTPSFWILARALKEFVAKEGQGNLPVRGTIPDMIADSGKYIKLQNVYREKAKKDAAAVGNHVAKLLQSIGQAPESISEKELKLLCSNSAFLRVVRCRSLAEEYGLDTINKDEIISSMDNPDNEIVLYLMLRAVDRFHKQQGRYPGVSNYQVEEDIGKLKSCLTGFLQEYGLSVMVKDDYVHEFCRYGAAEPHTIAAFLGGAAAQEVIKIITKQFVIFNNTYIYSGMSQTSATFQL

Structure (SMILES) | inhibition
Cc1noc(C)c1COc1ccc2ccc(=O)oc2c1 | 42.9% (active)
COc1ccc(-c2cc(C(=O)N(C)CC(=O)Nc3ccccc3Cl)c3ccccc3n2)cc1OC | 46.6% (active)
Cc1cc(NC(=O)c2ccccc2C)no1 | -11.1%
CCCCN(C=O)c1c(CC)nc2c(OCc3ccccc3C(=O)OC)cccn12 | 8.99%
CN(C)c1nc(N)nc(CSc2nnnn2-c2cccc3ccccc23)n1 | -6.09%
CCOc1ccc2[nH]c(=O)c(CN(Cc3nnnn3Cc3ccccc3)CC3CCCO3)cc2c1 (stereo not drawn) | 48% (active)
C=CCCC(=O)Nc1nc(C)c(-c2csc(Nc3ccc(Cl)cc3)n2)s1 | -8.67%
COCCCNc1nc2ccccc2nc1NS(=O)(=O)c1ccc(F)cc1 | 37.4% (active)
COc1ccccc1-c1cc(NC(C)=O)c2ncc(-c3ccc(F)cc3)n2c1 | 38.6%
O=C(C[C@@H]1C/C=C\CCC(=O)OC[C@@H]2CCCN2C1=O)NCCO | -13.4%
Cc1cccc2cc3c(N)c(C(=O)N4CCCc5ccccc54)sc3nc12 | -5.05%
CC(C)C1N=C2c3ccccc3N=C(SCC(=O)c3ccc(O)c(O)c3)N2C1=O (stereo not drawn) | -18.8%
O=C(NCc1cccc(Cl)c1)C1CCN(c2nnc(N3CCCC3=O)s2)CC1 | 9.68%
CCOC(=O)C1=C(O)/C(=C/c2cc(C)n(-c3ccccc3)c2C)N=C1C | 16.8%
Cn1c(=O)c(C(=O)Nc2ncccn2)c(O)c2ccccc21 | 27.6%
NC(=O)Cn1c(=O)oc2ccccc21 | 4.87%
CCN(CC)c1ccc(/C=N/NC(=O)CNC(=O)c2cccs2)cc1 | 55.1% (active)
CCN(CC(=O)Nc1c(F)cccc1F)C(=O)c1ccc(-c2ccccc2)cc1 | 4.05%
CC(C)Cn1cnc2c1c(=O)n(CC(=O)NN)c(=O)n2Cc1ccccc1 | 3.73%
COc1cccc(/C=N/NC(=O)C(=O)N2CCCC2)c1 | -14.6%
Cc1ncc(CO)c(/C=N/NC(=O)c2cccc(S(=O)(=O)N3CCCC3)c2)c1O | 47.2% (active)
O=C(O)C1C2C=CC(C2)C1C(=O)NCc1ccccc1 (stereo not drawn) | -4.12%
Cc1ccc(C(CNC(=O)Nc2cccc(C)c2)N2CCN(C)CC2)cc1 (stereo not drawn) | -3.56%
CN(CC(=O)Nc1ccc(F)c(F)c1F)C(=O)C1CC(=O)N(C2CCCC2)C1 (stereo not drawn) | 1.3%

Structure (SMILES) | inhibition
Cc1cnc(CN(C)C(=O)C2CCC(=O)N(CCc3cccc(F)c3)C2)[nH]1 (stereo not drawn) | -3.06%
Cc1cc(C(=O)OCC(=O)Nc2nnc(C(C)C)s2)c2ccccc2n1 | -11.2%
Cc1ccccc1NC(=O)COc1cccc2c1CCNC2=O | -9.32%
CN(C)c1ccc(/C=N/Nc2cc(N3CCOCC3)nc(N3CCOCC3)n2)cc1 | 53.4% (active)
Cc1cccc(CC(=O)Nc2c3c(nn2-c2cccc(Cl)c2)CS(=O)C3)c1 (stereo not drawn) | 4.67%
Cc1noc(C)c1C(=O)OCC(=O)N1CCN(S(=O)(=O)c2ccc3ccccc3c2)CC1 | -4.19%
N#Cc1ccccc1CN1C(=O)S/C(=C/c2cccn2-c2cccc(C(=O)O)c2)C1=O | -29.6%
C[C@H](O)[C@@H]1C(=O)N2CCc3c([nH]c4ccccc34)[C@@H]2C[C@@H]1N(C)C(=O)Nc1ccc(F)cc1 | 50.2% (active)
O=c1c2c(nc3cc(-c4cccc(Cl)c4)[nH]n13)CCCC2 | 40.3% (active)
CC(C(=O)NC1CCCCC1)N1C(=O)c2cccc3cccc1c23 (stereo not drawn) | 39.6% (active)
CCCC(=O)N1CCC1(C)C(=O)NS(=O)(=O)c1ccc(Cl)cc1 (stereo not drawn) | 5.26%
COc1cc2c(cc1NC(=O)COC(=O)/C=C/c1ccccc1)oc1ccccc12 | 29.1%
Cc1ccc(-n2nc3c(c2NC(=O)c2ccc4c(c2)OCO4)CSC3)c(C)c1 | 18.4%
COc1cc(C2NC(=O)NC(c3ccccc3)=C2C(C)=O)c(Br)cc1OCC(N)=O (stereo not drawn) | 9.92%
COC(=O)c1ccc2nc(-c3ccc(Cl)cc3)c(Cc3cccc(F)c3)n2c1 | 25.5%
CC(=O)N1c2ccc(S(=O)(=O)N(C)CC(=O)N(C)Cc3ccccc3)cc2CC1C (stereo not drawn) | 1.96%
Cc1cc(C)cc(NC(=S)NCCCN2CCOCC2)c1 | 0.98%
Cn1c(=O)c(Sc2ccc(Cl)cc2)c(O)c2ccccc21 | -5.74%
O=C1c2ccccc2S(=O)(=O)c2cc(N3CCN(c4ccccn4)CC3)ccc21 | -31.5%
CC(OC(=O)/C=C/c1ccccc1)C(=O)Nc1ccc(C(N)=O)cc1 (stereo not drawn) | 9.24%
OCC[C@H]1C[C@H](O)[C@@H](O)[C@]2(Cc3ccccc3CO2)O1 | -28.9%
COc1ccc(C2C(C#N)=C(N)N(c3ncn[nH]3)C3=C2C(=O)CCC3)cc1 (stereo not drawn) | -6.24%
COc1ccc2oc(C(=O)OCC(=O)N(CC(C)C)c3c(N)n(Cc4ccccc4)c(=O)[nH]c3=O)c(C)c2c1 | 44.4% (active)
CC(=O)NCCc1ccc(S(=O)(=O)Nc2ccc(C)c(S(=O)(=O)N3CCOCC3)c2)cc1 | 0.16%

Structure (SMILES) | inhibition
Cc1ccc(C)c(NC(=O)COC(=O)CSc2ccccc2)c1 | 4.31%
O=c1cc(CN2CCCCCCC2)c2c(ccc3ccccc32)o1 | 47.4% (active)
CCOCCCNC(=O)C(NC(=O)CNC(=O)c1ccccc1)c1ccc(OC)cc1 (stereo not drawn) | 0.37%
CCOc1ccc2[nH]c(=O)c(C(c3nnnn3CCOC)N3CCOCC3)cc2c1 (stereo not drawn) | 46% (active)
COC(=O)C1=CN(C)C=C(C(=O)OC)C1c1ccc(Cl)cc1Cl | 42.5% (active)
C=CCn1c(COc2ccc(F)cc2)nnc1SCC(=O)Nc1cccc(S(N)(=O)=O)c1 | 5.06%
CCSC1=NCCN1C(=O)c1ccc(S(=O)(=O)N(CC)CC)cc1 | -10.5%
CS(=O)(=O)Nc1ccc(C2=NN(S(C)(=O)=O)C(c3cccs3)C2)cc1 (stereo not drawn) | 51.1% (active)
COc1cc2c(cc1CNC[C@H]1O[C@@H](n3cnc(C(N)=O)n3)[C@H](O)[C@@H]1O)OCO2 | 0.3%
O=C(CNC(=O)c1cccnc1)N/N=C/c1cc(Br)c(O)c(Br)c1 | 5.12%
COCCNC(=O)c1ccc2nc(Cc3ccc(OC)c(OC)c3)oc2c1 | -5.61%
Oc1ccc(/C=N/N(Cc2ccccc2)c2ccccc2)cc1 | 13.8%
COc1ccc(CC(N)c2csc(NC(=O)NC(c3ccccc3)c3ccccc3)n2)cc1 (stereo not drawn) | -1.83%
CC(C)c1ccc2oc(=O)cc(CN3CCN(Cc4ccccc4)CC3)c2c1 | 8.04%
COc1ccc(Nc2ncc(C(=O)N3CCN(c4ccccc4OC)CC3)c3ccccc23)cc1 | 48.4% (active)
CC(=O)c1c(Nc2ccccc2)sc(C(=O)c2ccccc2)c1C | 5.82%
Cc1nc2ccc(S(=O)(=O)NCC(=O)O)cc2s1 | 7.99%
COc1ccc(-c2cc3c(c4c2ccn4C)C2CCC3C2)cn1 (stereo not drawn) | -50.3%
CCOc1ccc(NC(=O)c2ccc(CSc3nnnn3C)cc2)cc1 | 1.1%
COc1ccc(N(CC(=O)N/N=C/c2cccc3c2OCCO3)S(=O)(=O)c2ccc(NC(C)=O)cc2)cc1 | 38.9% (active)
CC(=O)OCC(C)n1c(=O)c2ccccc2n1C(C)=O (stereo not drawn) | 16.7%
COc1cc2ccccc2cc1C(=O)Nc1ccncc1 | 42.2% (active)
COc1ccc([N+](=O)[O-])cc1C1NN=C(c2cccc3ccccc23)S1 (stereo not drawn) | -3.56%
CNC(=O)c1csc(Cc2c(Cl)sc3ccc(Cl)cc23)n1 | -6.49%

Structure (SMILES) | inhibition
N#Cc1ccc(S(=O)(=O)NCC(=O)OCC(=O)NCCc2ccccc2)cc1 | -11.3%
CC(=O)/C(=N\Nc1ccc(Cl)cc1Cl)Sc1cccc2cccnc12 | -3.61%
O=C(Nc1ccc(Cl)cc1)C1Cc2c(-c3ccc4c(c3)OCO4)ccnc2O1 (stereo not drawn) | 25.3%
COc1ccc2oc(C(=O)NCC(Cc3ccccc3)N(C)C)c(C)c2c1 (stereo not drawn) | 43.3% (active)
CCOc1cc(/C=N/NC(=O)c2cccc(S(=O)(=O)N3CCOCC3)c2)ccc1OCC(=O)N(C)C | 6.83%
CCOc1ccc(NC(=O)C2CCCN(C(=O)Nc3ccccc3)C2)cc1 (stereo not drawn) | -6.95%
COc1cc(NS(=O)(=O)c2ccc3ccccc3c2)c2ncccc2c1 | 50.3% (active)
Cc1ccc2nsnc2c1NC(=O)c1ccccc1[N+](=O)[O-] | -26.4%
CS(=O)(=O)Nc1cccc(C2=NN(C(=O)c3cccc(F)c3)C(c3cccs3)C2)c1 (stereo not drawn) | -5.27%
COc1ccc(S(=O)(=O)N2CCN(C)CC2)c(C)c1 | -9.29%
O=C(NNC(=O)C1CCC1)c1ccccc1 | -19.3%
O=C(CCN1C(=O)c2ccccc2C1=O)C1=NN[C@@H]2C(=O)N(c3ccc(F)cc3)C(=O)[C@H]12 | -15%
COc1ccc(OC)c(/C=N/NC(=O)c2ccc[n+](CC(=O)c3ccccc3)c2)c1 | -1.66%
Cc1c(Cl)cccc1NC(=O)[C@@]1(CC(=O)O)CC(/C=C/c2ccccc2)=NO1 | -0.33%
CN(C)CCN=c1cc(-c2ccccc2)oc2ccc(Cl)cc12 | -18.1%
Cc1cc(C)c2[nH]c(=O)c(CN(Cc3ccccc3)C(=S)NCCCN(C)C)cc2c1 | 2.15%
CN(CC(=O)Nc1cccc2c1CCCC2)S(=O)(=O)c1ccc(Cl)cc1 | 7.5%
CCOCCCNC(=O)C(NC(=O)CNC(=O)c1ccccc1)c1ccc(C)cc1 (stereo not drawn) | 2.03%
COc1ccc(OC)c(NC(=O)CSc2nc(N)c(-c3ccccc3)c(=O)[nH]2)c1 | 26.4%
CN(Cc1nc2ccccc2c(=O)[nH]1)Cc1cc(=O)oc2ccc3ccccc3c12 | 10.8%
COc1ccc(OC)c(C(C)NC(=S)Nc2ccc(S(=O)(=O)Nc3ncccn3)cc2)c1 (stereo not drawn) | 5.42%
